{
  "source": "the supplement of paper PMC8728848",
  "assay_in_all_cases": "glycan array binding signal (z-score within array); higher = stronger binding",
  "conditions_in_all_cases": "glycan notation: IUPAC condensed, linker removed",
  "key": {"[1]": {"molecular_target": "Fuc(a1-2)Gal(b1-3)GalNAc(b1-4)[Neu5Ac(a2-3)]Gal(b1-4)Glc", "in_short": "(§1)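 Glycan array data were curated from 3228 arrays in the Consortium for Functional Glycomics database and kept only where the protein sequence was available. Glycan names were converted to IUPAC-condensed notation, and columns mapping to the same glycan were averaged. The binding signal is a within-array Z-score, averaged across arrays of the same protein sequence at different concentrations or buffers and across linkers. Negative Z-scores can be read as non-binding.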"}, "Fuc(a1-2)Gal(b1-4)Glc": {"molecular_target": "Fuc(a1-2)Gal(b1-4)Glc", "in_short": "as §1"}, "Fuc(a1-2)Gal(b1-4)Glc6S": {"molecular_target": "Fuc(a1-2)Gal(b1-4)Glc6S", "in_short": "as §1"}, "Fuc(a1-2)Gal(b1-4)GlcNAc": {"molecular_target": "Fuc(a1-2)Gal(b1-4)GlcNAc", "in_short": "as §1"}, "[2]": {"molecular_target": "Fuc(a1-2)Gal(b1-4)GlcNAc6S", "in_short": "as §1"}, "Fuc(a1-2)Gal6S(b1-4)Glc": {"molecular_target": "Fuc(a1-2)Gal6S(b1-4)Glc", "in_short": "as §1"}, "[3]": {"molecular_target": "Fuc(a1-2)Gal6S(b1-4)Glc6S", "in_short": "as §1"}, "[4]": {"molecular_target": "Fuc(a1-2)[Gal(a1-4)]Gal(b1-4)GlcNAc", "in_short": "as §1"}, "[5]": {"molecular_target": "Fuc(a1-2)[GalNAc(a1-3)]Gal(b1-4)GlcNAc", "in_short": "as §1"}, "[6]": {"molecular_target": "Fuc(a1-2)[GalNAc(a1-4)]Gal(b1-4)GlcNAc", "in_short": "as §1"}, "Gal(a1-3)Gal(b1-3)GlcNAc": {"molecular_target": "Gal(a1-3)Gal(b1-3)GlcNAc", "in_short": "as §1"}, "Gal(a1-3)Gal(b1-4)Glc": {"molecular_target": "Gal(a1-3)Gal(b1-4)Glc", "in_short": "as §1"}, "Gal(a1-3)Gal(b1-4)GlcNAc": {"molecular_target": "Gal(a1-3)Gal(b1-4)GlcNAc", "in_short": "as §1"}, "[7]": {"molecular_target": "Gal(a1-4)Gal(b1-3)GlcNAc(b1-2)Man(a1-3)[Gal(a1-4)Gal(b1-3)GlcNAc(b1-2)Man(a1-6)]Man(b1-4)GlcNAc(b1-4)GlcNAc", "in_short": "as §1"}, "Gal(a1-4)Gal(b1-4)GlcNAc": {"molecular_target": "Gal(a1-4)Gal(b1-4)GlcNAc", "in_short": "as §1"}, "Gal(a1-4)GlcNAc": {"molecular_target": "Gal(a1-4)GlcNAc", "in_short": "as §1"}, "[8]": {"molecular_target": "Gal(b1-4)GlcNAc(b1-2)[Gal(b1-4)GlcNAc(b1-4)]Man(a1-3)[Gal(b1-4)GlcNAc(b1-2)[Gal(b1-4)GlcNAc(b1-6)]Man(a1-6)]Man(b1-4)GlcNAc(b1-4)GlcNAc", "in_short": "as §1"}, "Gal3S6S(b1-4)GlcNAc6S": {"molecular_target": "Gal3S6S(b1-4)GlcNAc6S", "in_short": "as §1"}, "Gal6S(b1-4)GlcNAc": {"molecular_target": "Gal6S(b1-4)GlcNAc", "in_short": "as §1"}, "[9]": {"molecular_target": "GalNAc(a1-3)Fuc(a1-2)Gal(b1-4)GlcNAc(b1-3)[GalNAc(a1-3)Fuc(a1-2)Gal(b1-4)GlcNAc(b1-6)]GalNAc", "in_short": "as §1"}, "GalNAc(b1-3)Gal": {"molecular_target": "GalNAc(b1-3)Gal", "in_short": "as §1"}, "[10]": {"molecular_target": "Glc(a1-6)Glc(a1-6)Glc(a1-6)Glc", "in_short": "as §1"}, "Glc(b1-4)Glc": {"molecular_target": "Glc(b1-4)Glc", "in_short": "as §1"}, "Glc(b1-6)Glc": {"molecular_target": "Glc(b1-6)Glc", "in_short": "as §1"}, "[11]": {"molecular_target": "GlcNAc(a1-4)Gal(b1-4)GalNAc", "in_short": "as §1"}, "[12]": {"molecular_target": "GlcNAc(a1-6)Gal(b1-4)GlcNAc", "in_short": "as §1"}, "[13]": {"molecular_target": "GlcNAc(b1-2)[GlcNAc(b1-6)]Man(a1-6)[GlcNAc(b1-2)Man(a1-3)]Man(b1-4)GlcNAc(b1-4)GlcNAc", "in_short": "as §1"}, "Kdn(a2-3)Gal(b1-4)GlcNAc": {"molecular_target": "Kdn(a2-3)Gal(b1-4)GlcNAc", "in_short": "as §1"}, "[14]": {"molecular_target": "Neu5Ac(a2-3)Gal(b1-3)GalNAc", "in_short": "as §1"}, "[15]": {"molecular_target": "Neu5Ac(a2-3)Gal(b1-3)GlcNAc(b1-3)Gal(b1-4)GlcNAc", "in_short": "as §1"}, "[16]": {"molecular_target": "Neu5Ac(a2-3)Gal(b1-3)[Fuc(a1-4)]GlcNAc", "in_short": "as §1"}, "[17]": {"molecular_target": "Neu5Ac(a2-3)Gal(b1-3)[Fuc(a1-4)]GlcNAc(b1-3)Gal(b1-4)[Fuc(a1-3)]GlcNAc", "in_short": "as §1"}, "[18]": {"molecular_target": "Neu5Ac(a2-3)Gal(b1-3)[Neu5Ac(a2-6)]GalNAc", "in_short": "as §1"}, "[19]": {"molecular_target": "Neu5Ac(a2-3)Gal(b1-4)GlcNAc(b1-3)Gal(b1-3)GlcNAc", "in_short": "as §1"}, "[20]": {"molecular_target": "Neu5Ac(a2-3)Gal(b1-4)GlcNAc(b1-6)[Gal(b1-3)]GalNAc", "in_short": "as §1"}, "[21]": {"molecular_target": "Neu5Ac(a2-3)Gal(b1-4)GlcNAc(b1-6)[Neu5Ac(a2-3)Gal(b1-3)]GalNAc", "in_short": "as §1"}, "Neu5Ac(a2-3)GalNAc": {"molecular_target": "Neu5Ac(a2-3)GalNAc", "in_short": "as §1"}},
  "note": "Many of the other results were omitted from the sample, so the strongest signals are more common in it than they were.",
  "data": [
    {"binder": "UEA-I (Ulex europaeus), P22972 (protein) SDDLSFKFKNFSQNGKDLSFQGDASVIETGVLQLNKVGNNLPDETGGIARYIAPIHIWNCNTGEVASFITSFSFFMETSANPKAATDGLTFFLAPPDSPLRRAGGYFGLFEDTKDNDSSYQTVAVEFDTIGSPVNFDDPGFPHIGIDVNRVKSINAERWNKRYGLNNVANVEIIYEASSKTLTASLTYPSDQTSISVTSIVDLKEILPEWVSVGFSGGTYIGRQATHEVLNWYFTSNLIN", "values": [
      {"measurement": "glycan array binding signal (z-score)", "setting": "[1]", "value": -0.19},
      {"measurement": "glycan array binding signal (z-score)", "setting": "Fuc(a1-2)Gal(b1-4)Glc", "value": 5.21},
      {"measurement": "glycan array binding signal (z-score)", "setting": "Fuc(a1-2)Gal(b1-4)Glc6S", "value": 8.13},
      {"measurement": "glycan array binding signal (z-score)", "setting": "Fuc(a1-2)Gal(b1-4)GlcNAc", "value": 6.42},
      {"measurement": "glycan array binding signal (z-score)", "setting": "[2]", "value": 6.86},
      {"measurement": "glycan array binding signal (z-score)", "setting": "Fuc(a1-2)Gal6S(b1-4)Glc", "value": 4.06},
      {"measurement": "glycan array binding signal (z-score)", "setting": "[3]", "value": 8.02},
      {"measurement": "glycan array binding signal (z-score)", "setting": "[4]", "value": 5.33},
      {"measurement": "glycan array binding signal (z-score)", "setting": "[5]", "value": -0.183},
      {"measurement": "glycan array binding signal (z-score)", "setting": "[6]", "value": 4.61},
      {"measurement": "glycan array binding signal (z-score)", "setting": "Gal(a1-3)Gal(b1-3)GlcNAc", "value": -0.18},
      {"measurement": "glycan array binding signal (z-score)", "setting": "Gal(a1-3)Gal(b1-4)Glc", "value": -0.172},
      {"measurement": "glycan array binding signal (z-score)", "setting": "Gal(a1-3)Gal(b1-4)GlcNAc", "value": -0.186},
      {"measurement": "glycan array binding signal (z-score)", "setting": "[7]", "value": -0.17},
      {"measurement": "glycan array binding signal (z-score)", "setting": "Gal(a1-4)Gal(b1-4)GlcNAc", "value": -0.176},
      {"measurement": "glycan array binding signal (z-score)", "setting": "Gal(a1-4)GlcNAc", "value": -0.174},
      {"measurement": "glycan array binding signal (z-score)", "setting": "[8]", "value": -0.175},
      {"measurement": "glycan array binding signal (z-score)", "setting": "Gal3S6S(b1-4)GlcNAc6S", "value": -0.174},
      {"measurement": "glycan array binding signal (z-score)", "setting": "Gal6S(b1-4)GlcNAc", "value": -0.188},
      {"measurement": "glycan array binding signal (z-score)", "setting": "[9]", "value": -0.158},
      {"measurement": "glycan array binding signal (z-score)", "setting": "GalNAc(b1-3)Gal", "value": -0.18},
      {"measurement": "glycan array binding signal (z-score)", "setting": "[10]", "value": -0.177},
      {"measurement": "glycan array binding signal (z-score)", "setting": "Glc(b1-4)Glc", "value": -0.178},
      {"measurement": "glycan array binding signal (z-score)", "setting": "Glc(b1-6)Glc", "value": -0.185},
      {"measurement": "glycan array binding signal (z-score)", "setting": "[11]", "value": -0.175},
      {"measurement": "glycan array binding signal (z-score)", "setting": "[12]", "value": -0.176},
      {"measurement": "glycan array binding signal (z-score)", "setting": "[13]", "value": -0.186},
      {"measurement": "glycan array binding signal (z-score)", "setting": "Kdn(a2-3)Gal(b1-4)GlcNAc", "value": -0.185},
      {"measurement": "glycan array binding signal (z-score)", "setting": "[14]", "value": -0.18},
      {"measurement": "glycan array binding signal (z-score)", "setting": "[15]", "value": -0.182},
      {"measurement": "glycan array binding signal (z-score)", "setting": "[16]", "value": -0.181},
      {"measurement": "glycan array binding signal (z-score)", "setting": "[17]", "value": -0.186},
      {"measurement": "glycan array binding signal (z-score)", "setting": "[18]", "value": -0.17},
      {"measurement": "glycan array binding signal (z-score)", "setting": "[19]", "value": -0.178},
      {"measurement": "glycan array binding signal (z-score)", "setting": "[20]", "value": -0.183},
      {"measurement": "glycan array binding signal (z-score)", "setting": "[21]", "value": -0.179},
      {"measurement": "glycan array binding signal (z-score)", "setting": "Neu5Ac(a2-3)GalNAc", "value": -0.177}
    ]}
  ]
}
